Where a chain is given by its changes, count along the chain named.
Columns and labels:
Experiment in all cases: PBM; 200 nM protein, PBS
Details in all cases: dsDNA, one strand shown
HOXC10 [1] = molecular target: HOXC10 (Homo sapiens, UniProt Q9NYD6 254-340)
HOXA2 [2] = molecular target: HOXA2 (Homo sapiens, UniProt O43364 129-215, R185T)
HOXA2 [3] = molecular target: HOXA2 (Homo sapiens, UniProt O43364 129-215, R185K)
HOXC10 [4] = molecular target: HOXC10 (Homo sapiens, UniProt Q9NYD6 254-340, K271E)
HOXA2 [5] = molecular target: HOXA2 (Homo sapiens, UniProt O43364 129-215, Y150S)
HOXA2 [6] = molecular target: HOXA2 (Homo sapiens, UniProt O43364 129-215)
PRRX1 [7] = molecular target: PRRX1 (Homo sapiens, UniProt P54821 80-166, F113S)
HOXD13 [8] = molecular target: HOXD13 (Homo sapiens, UniProt P35453 263-343, T313R)
HOXD13 [9] = molecular target: HOXD13 (Homo sapiens, UniProt P35453 263-343)
HOXD13 [10] = molecular target: HOXD13 (Homo sapiens, UniProt P35453 263-343, T313A)
PRRX1 [11] = molecular target: PRRX1 (Homo sapiens, UniProt P54821 80-166)
NKX2-6 [12] = molecular target: T1, NKX2-6 (Homo sapiens, UniProt A6NCS4 118-204, R150C)
T1 sequence: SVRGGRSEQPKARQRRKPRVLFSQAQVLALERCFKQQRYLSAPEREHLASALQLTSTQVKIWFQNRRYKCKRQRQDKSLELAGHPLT

ALX3 [13] = molecular target: ALX3 (Homo sapiens, UniProt O95076 139-225, N203Q)
NKX2-6 [14] = molecular target: T2, NKX2-6 (Homo sapiens, UniProt A6NCS4 118-204)
T2 sequence: T1 sequence with C33R

ALX3 [15] = molecular target: ALX3 (Homo sapiens, UniProt O95076 139-225)
ALX3 [16] = molecular target: ALX3 (Homo sapiens, UniProt O95076 139-225, L168Q)
NKX2-6 [17] = molecular target: T3, NKX2-6 (Homo sapiens, UniProt A6NCS4 118-204, F151L)
T3 sequence: T1 sequence with C33R, F34L

ALX3 [18] = molecular target: ALX3 (Homo sapiens, UniProt O95076 139-225, L168V)
ALX3 [19] = molecular target: ALX3 (Homo sapiens, UniProt O95076 139-225, N203S)
ALX4 [20] = molecular target: ALX4 (Homo sapiens, UniProt Q9H161 200-286, Q225E)
HOXC9 = HOXC9 (Homo sapiens, UniProt P31274 178-260, R222W)
PAX4 [21] = molecular target: T4, PAX4 (Homo sapiens, UniProt O43316 9-242, R200K)
T4 sequence: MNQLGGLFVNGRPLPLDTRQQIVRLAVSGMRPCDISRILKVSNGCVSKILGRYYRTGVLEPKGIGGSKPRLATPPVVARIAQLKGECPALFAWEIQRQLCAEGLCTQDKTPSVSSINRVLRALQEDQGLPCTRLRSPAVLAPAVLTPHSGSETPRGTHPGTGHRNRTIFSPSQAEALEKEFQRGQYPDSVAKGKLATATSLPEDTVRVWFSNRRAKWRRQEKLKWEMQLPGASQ

PAX4 [22] = molecular target: T5, PAX4 (Homo sapiens, UniProt O43316 9-242)
T5 sequence: T4 sequence with K192R

PAX4 [23] = molecular target: T6, PAX4 (Homo sapiens, UniProt O43316 9-242, R200Q)
T6 sequence: T4 sequence with K192Q

PAX4 [24] = molecular target: T7, PAX4 (Homo sapiens, UniProt O43316 9-242, F177V)
T7 sequence: T4 sequence with F169V, K192R

PAX4 [25] = molecular target: T8, PAX4 (Homo sapiens, UniProt O43316 9-242, F177Y)
T8 sequence: T4 sequence with F169Y, K192R

PAX4 [26] = molecular target: T9, PAX4 (Homo sapiens, UniProt O43316 9-242, R227W)
T9 sequence: T4 sequence with K192R, R219W

ALX4 [27] = molecular target: ALX4 (Homo sapiens, UniProt Q9H161 200-286)
Chain of ALX4 (Homo sapiens, UniProt Q9H161 200-286) (Q9H161 200-286): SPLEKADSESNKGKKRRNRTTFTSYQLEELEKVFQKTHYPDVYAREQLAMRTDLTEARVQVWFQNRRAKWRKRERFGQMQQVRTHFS

Chain of HOXD13 (Homo sapiens, UniProt P35453 263-343) (P35453 263-343): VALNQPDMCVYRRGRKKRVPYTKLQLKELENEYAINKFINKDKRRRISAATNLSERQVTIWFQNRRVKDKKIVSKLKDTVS
Chain of HOXD13 (Homo sapiens, UniProt P35453 263-343, T313A) (P35453 263-343 T313A): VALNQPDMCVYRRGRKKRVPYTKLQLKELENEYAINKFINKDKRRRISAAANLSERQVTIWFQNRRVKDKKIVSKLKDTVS
Chain of HOXC10 (Homo sapiens, UniProt Q9NYD6 254-340, K271E) (Q9NYD6 254-340 K271E): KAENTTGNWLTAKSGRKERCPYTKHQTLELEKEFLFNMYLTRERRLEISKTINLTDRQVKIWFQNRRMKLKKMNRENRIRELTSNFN
Chain of HOXC10 (Homo sapiens, UniProt Q9NYD6 254-340) (Q9NYD6 254-340): as the sequence (Q9NYD6 254-340 K271E) above, with E18K counted along it
Chain of HOXD13 (Homo sapiens, UniProt P35453 263-343, T313R) (P35453 263-343 T313R): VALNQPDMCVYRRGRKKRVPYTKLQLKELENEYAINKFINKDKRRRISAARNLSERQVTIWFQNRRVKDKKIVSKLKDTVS
Chain of ALX4 (Homo sapiens, UniProt Q9H161 200-286, Q225E) (Q9H161 200-286 Q225E): as the sequence (Q9H161 200-286) above, with Q26E counted along it
Chain of HOXA2 (Homo sapiens, UniProt O43364 129-215, Y150S) (O43364 129-215 Y150S): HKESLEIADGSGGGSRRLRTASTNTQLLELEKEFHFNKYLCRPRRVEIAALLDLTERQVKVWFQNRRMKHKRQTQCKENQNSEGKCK
Chain of ALX3 (Homo sapiens, UniProt O95076 139-225, L168V) (O95076 139-225 L168V): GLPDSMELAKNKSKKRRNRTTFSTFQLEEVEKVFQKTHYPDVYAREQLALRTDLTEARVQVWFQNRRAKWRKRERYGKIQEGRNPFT
Chain of ALX3 (Homo sapiens, UniProt O95076 139-225, L168Q) (O95076 139-225 L168Q): as the sequence (O95076 139-225 L168V) above, with V30Q counted along it
Chain of PRRX1 (Homo sapiens, UniProt P54821 80-166) (P54821 80-166): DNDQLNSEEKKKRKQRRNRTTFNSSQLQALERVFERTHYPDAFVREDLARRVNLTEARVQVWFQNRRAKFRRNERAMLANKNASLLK
Chain of HOXA2 (Homo sapiens, UniProt O43364 129-215) (O43364 129-215): as the sequence (O43364 129-215 Y150S) above, with S22Y counted along it
Chain of ALX3 (Homo sapiens, UniProt O95076 139-225, N203Q) (O95076 139-225 N203Q): as the sequence (O95076 139-225 L168V) above, with V30L, N65Q counted along it
Chain of HOXA2 (Homo sapiens, UniProt O43364 129-215, R185T) (O43364 129-215 R185T): as the sequence (O43364 129-215 Y150S) above, with S22Y, R57T counted along it
Chain of ALX3 (Homo sapiens, UniProt O95076 139-225) (O95076 139-225): as the sequence (O95076 139-225 L168V) above, with V30L counted along it
Chain of HOXA2 (Homo sapiens, UniProt O43364 129-215, R185K) (O43364 129-215 R185K): as the sequence (O43364 129-215 Y150S) above, with S22Y, R57K counted along it
Chain of HOXC9 (P31274 178-260 R222W): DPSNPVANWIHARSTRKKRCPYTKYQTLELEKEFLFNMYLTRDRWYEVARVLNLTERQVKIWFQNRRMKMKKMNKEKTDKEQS
Chain of PRRX1 (Homo sapiens, UniProt P54821 80-166, F113S) (P54821 80-166 F113S): as the sequence (P54821 80-166) above, with F34S counted along it
Chain of ALX3 (Homo sapiens, UniProt O95076 139-225, N203S) (O95076 139-225 N203S): as the sequence (O95076 139-225 L168V) above, with V30L, N65S counted along it

**Q.** For CGCCCCCC, which binding signal (HOXC10 [1]) is on record?
**A.** 9.91 upbm affinity estimate (log intensity, higher = more binding, comparable within an allelic series)

**Q.** What about the binding signal (HOXA2 [2]) of the same sequence?
**A.** 6.85 upbm affinity estimate (log intensity, higher = more binding, comparable within an allelic series)

**Q.** What about the binding signal (HOXA2 [3]) of the same sequence?
**A.** 9.91 upbm affinity estimate (log intensity, higher = more binding, comparable within an allelic series)

**Q.** And the binding signal (HOXC10 [4])?
**A.** 9.87 upbm affinity estimate (log intensity, higher = more binding, comparable within an allelic series)

**Q.** What about the binding signal (HOXA2 [5]) of the same sequence?
**A.** 10.3 upbm affinity estimate (log intensity, higher = more binding, comparable within an allelic series)

**Q.** What about the binding signal (HOXA2 [6]) of the same sequence?
**A.** 6.92 upbm affinity estimate (log intensity, higher = more binding, comparable within an allelic series)

**Q.** Which results are given for CTTTATGA?
**A.** binding signal (HOXC10 [1]): 12.2 upbm affinity estimate (log intensity, higher = more binding, comparable within an allelic series); binding signal (PRRX1 [7]): 10 upbm affinity estimate (log intensity, higher = more binding, comparable within an allelic series); binding signal (HOXD13 [8]): 10.5 upbm affinity estimate (log intensity, higher = more binding, comparable within an allelic series); binding signal (HOXD13 [9]): 11.8 upbm affinity estimate (log intensity, higher = more binding, comparable within an allelic series); binding signal (HOXC10 [4]): 11.6 upbm affinity estimate (log intensity, higher = more binding, comparable within an allelic series); binding signal (HOXD13 [10]): 11.5 upbm affinity estimate (log intensity, higher = more binding, comparable within an allelic series); binding signal (PRRX1 [11]): 11.2 upbm affinity estimate (log intensity, higher = more binding, comparable within an allelic series)

**Q.** How did the binding signal (HOXC10 [1]) turn out when ACCGGGCT was run?
**A.** 10.1 upbm affinity estimate (log intensity, higher = more binding, comparable within an allelic series)

**Q.** What about the binding signal (NKX2-6 [12]) of the same sequence?
**A.** 9.65 upbm affinity estimate (log intensity, higher = more binding, comparable within an allelic series)

**Q.** And the binding signal (HOXC10 [4])?
**A.** 10.1 upbm affinity estimate (log intensity, higher = more binding, comparable within an allelic series)

**Q.** How did the binding signal (HOXC10 [1]) turn out when CCCCCAGG was run?
**A.** 10.1 upbm affinity estimate (log intensity, higher = more binding, comparable within an allelic series)

**Q.** And the binding signal (ALX3 [13])?
**A.** 7.76 upbm affinity estimate (log intensity, higher = more binding, comparable within an allelic series)

**Q.** And the binding signal (NKX2-6 [14])?
**A.** 9.38 upbm affinity estimate (log intensity, higher = more binding, comparable within an allelic series)

**Q.** And the binding signal (HOXC10 [4])?
**A.** 10.1 upbm affinity estimate (log intensity, higher = more binding, comparable within an allelic series)

**Q.** What about the binding signal (ALX3 [15]) of the same sequence?
**A.** 7.79 upbm affinity estimate (log intensity, higher = more binding, comparable within an allelic series)

**Q.** What about the binding signal (ALX3 [16]) of the same sequence?
**A.** 7.67 upbm affinity estimate (log intensity, higher = more binding, comparable within an allelic series)

**Q.** And the binding signal (NKX2-6 [17])?
**A.** 9.1 upbm affinity estimate (log intensity, higher = more binding, comparable within an allelic series)

**Q.** What about the binding signal (ALX3 [18]) of the same sequence?
**A.** 7.72 upbm affinity estimate (log intensity, higher = more binding, comparable within an allelic series)

**Q.** And the binding signal (ALX3 [19])?
**A.** 7.71 upbm affinity estimate (log intensity, higher = more binding, comparable within an allelic series)

**Q.** For CCCCGGGC, which binding signal (HOXC10 [1]) is on record?
**A.** 9.93 upbm affinity estimate (log intensity, higher = more binding, comparable within an allelic series)

**Q.** And the binding signal (HOXD13 [8])?
**A.** 9.37 upbm affinity estimate (log intensity, higher = more binding, comparable within an allelic series)

**Q.** And the binding signal (HOXD13 [9])?
**A.** 9.35 upbm affinity estimate (log intensity, higher = more binding, comparable within an allelic series)

**Q.** And the binding signal (HOXC10 [4])?
**A.** 9.89 upbm affinity estimate (log intensity, higher = more binding, comparable within an allelic series)

**Q.** And the binding signal (HOXD13 [10])?
**A.** 9.35 upbm affinity estimate (log intensity, higher = more binding, comparable within an allelic series)

**Q.** For CCAATAAA, which binding signal (HOXC10 [1]) is on record?
**A.** 12.1 upbm affinity estimate (log intensity, higher = more binding, comparable within an allelic series)

**Q.** What about the binding signal (ALX4 [20]) of the same sequence?
**A.** 11.4 upbm affinity estimate (log intensity, higher = more binding, comparable within an allelic series)

**Q.** And the binding signal (HOXD13 [8])?
**A.** 11.1 upbm affinity estimate (log intensity, higher = more binding, comparable within an allelic series)

**Q.** What about the binding signal (HOXD13 [9]) of the same sequence?
**A.** 12.4 upbm affinity estimate (log intensity, higher = more binding, comparable within an allelic series)

**Q.** And the binding signal (HOXC10 [4])?
**A.** 11.3 upbm affinity estimate (log intensity, higher = more binding, comparable within an allelic series)

**Q.** What about the binding signal (HOXD13 [10]) of the same sequence?
**A.** 12.2 upbm affinity estimate (log intensity, higher = more binding, comparable within an allelic series)

**Q.** What about the binding signal (HOXC9) of the same sequence?
**A.** 11.1 upbm affinity estimate (log intensity, higher = more binding, comparable within an allelic series)

**Q.** For CCCCACCG, which binding signal (HOXC10 [1]) is on record?
**A.** 10.2 upbm affinity estimate (log intensity, higher = more binding, comparable within an allelic series)

**Q.** And the binding signal (PAX4 [21])?
**A.** 9.41 upbm affinity estimate (log intensity, higher = more binding, comparable within an allelic series)

**Q.** And the binding signal (PAX4 [22])?
**A.** 9.56 upbm affinity estimate (log intensity, higher = more binding, comparable within an allelic series)

**Q.** What about the binding signal (PAX4 [23]) of the same sequence?
**A.** 9.46 upbm affinity estimate (log intensity, higher = more binding, comparable within an allelic series)

**Q.** And the binding signal (PAX4 [24])?
**A.** 9.14 upbm affinity estimate (log intensity, higher = more binding, comparable within an allelic series)

**Q.** What about the binding signal (HOXC10 [4]) of the same sequence?
**A.** 10.1 upbm affinity estimate (log intensity, higher = more binding, comparable within an allelic series)

**Q.** And the binding signal (PAX4 [25])?
**A.** 9.27 upbm affinity estimate (log intensity, higher = more binding, comparable within an allelic series)

**Q.** What about the binding signal (PAX4 [26]) of the same sequence?
**A.** 9.33 upbm affinity estimate (log intensity, higher = more binding, comparable within an allelic series)

**Q.** Which binding signal (HOXC10 [1]) does the source give for CTGGTGGC here?
**A.** 9.99 upbm affinity estimate (log intensity, higher = more binding, comparable within an allelic series)

**Q.** And the binding signal (ALX4 [27])?
**A.** 7.93 upbm affinity estimate (log intensity, higher = more binding, comparable within an allelic series)

**Q.** What about the binding signal (ALX4 [20]) of the same sequence?
**A.** 8.14 upbm affinity estimate (log intensity, higher = more binding, comparable within an allelic series)

**Q.** What about the binding signal (HOXC10 [4]) of the same sequence?
**A.** 10.1 upbm affinity estimate (log intensity, higher = more binding, comparable within an allelic series)

Source: publication PMC11006913
